Inconclusive results are not listed. Calls of active or inactive are those of the source. Unless noted, calls come from the whole dose curve; as a rule, active = well fitted curve in the direction sought with a large enough effect; inconclusive = small, poorly fitted or top-dose-only effect, or another doubt; inactive = no such curve, though single readings can be large; an effect the other way counts as inactive or inconclusive.
Key:
[1] = qHTS to identify inhibitors of the type 1 interferon - major histocompatibility complex class I in skeletal muscle: primary screen against the NCATS Pharmaceutical Collection (AID 1347407);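 note: luminescence of HiBiT knocked into endogenous HLA-B as interferon-induced MHC class I level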
How it was run: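 A qHTS format is used: 8-point, 1:5 compound series with 46 uM top final concentration, applied alongside 4 ng/ml IFN-beta to HLA-B*08:01-HiBiT knock-in myoblasts. Luminescence is measured after 24 h treatment.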

[2] = target: Protein phosphatase 1D (Homo sapiens) (UniProt O15297); assay: RapidFire Mass Spectrometry qHTS Assay for Modulators of WT P53-Induced Phosphatase 1 (WIP1) (AID 1347424);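 note: amount of dephosphorylated VEPPL-S-QETFS peptide product formed by WIP1; series mostly up to about 63 µM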
How it was run: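 WIP1 (10 nM final) was preincubated 1 h at room temperature with compounds in Tris-HCl pH 7.5, 30 mM MgCl2, TCEP, EGTA, BSA; 2 uM VEPPL-pS-QETFS phosphopeptide was added for 5 min, quenched with formic acid, and dephosphorylated product quantified by RapidFire MS.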

[3] = target: Protein phosphatase 1D (Homo sapiens) (UniProt O15297); assay: Rhodamine-PBP qHTS Assay for Modulators of WT P53-Induced Phosphatase 1 (WIP1) (AID 1347425)
How it was run: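 The read-out is the change in Rhodamine-PBP fluorescence (f1 - f0, ex 525/em 598 nm) as Pi is released, read each minute for 11 min. Final reaction: 5 nM WIP1, 10 uM phosphopeptide VEPPL-pS-QETFS, 10 uM Rh-PBP, 50 mM Tris-HCl pH 7.5, 30 mM MgCl2. Compound was preincubated with enzyme for 1 hour at room temperature.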

[4] = Primary qHTS for inhibitors of SARS-S pseudo-typed particle cell entry (AID 1479145; calls by dose curve; note: series mostly up to about 57 µM; nearly all actives have a fitted effect of over 45% in size)
[5] = Primary qHTS for Huh7 cytotoxicity: counterscreen for inhibitors of MERS-S pseudotyped particle cell entry (AID 1479147; calls by dose curve)
[6] = Primary qHTS for inhibitors of MERS-S pseudo-typed particle cell entry (AID 1479149; calls by dose curve; note: nearly all actives have a fitted effect of over 60% in size)
[7] = Primary qHTS for Vero E6 cytotoxicity: counterscreen for inhibitors of SARS-S pseudo-typed particle cell entry (AID 1479150; calls by dose curve)

Measured: Potency

Chain of Protein phosphatase 1D (Homo sapiens) (O15297 whole entry, looked up): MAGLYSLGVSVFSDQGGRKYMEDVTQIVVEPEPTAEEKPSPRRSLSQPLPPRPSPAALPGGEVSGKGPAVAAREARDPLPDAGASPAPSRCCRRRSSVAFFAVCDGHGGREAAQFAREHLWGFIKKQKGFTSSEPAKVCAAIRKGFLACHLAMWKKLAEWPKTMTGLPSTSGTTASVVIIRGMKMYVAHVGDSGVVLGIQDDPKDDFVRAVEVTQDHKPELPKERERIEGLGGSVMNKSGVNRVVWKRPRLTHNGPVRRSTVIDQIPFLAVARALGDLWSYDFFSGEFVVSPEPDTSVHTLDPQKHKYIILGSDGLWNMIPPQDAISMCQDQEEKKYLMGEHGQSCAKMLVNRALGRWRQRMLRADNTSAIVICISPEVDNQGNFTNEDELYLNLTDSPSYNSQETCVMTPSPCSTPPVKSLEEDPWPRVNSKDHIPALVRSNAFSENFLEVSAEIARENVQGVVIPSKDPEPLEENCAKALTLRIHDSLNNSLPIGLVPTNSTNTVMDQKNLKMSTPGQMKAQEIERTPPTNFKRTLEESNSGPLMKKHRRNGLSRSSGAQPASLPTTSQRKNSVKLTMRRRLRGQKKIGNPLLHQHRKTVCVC

O=C1OC(CCN2CCCCC2)OC1(c1ccccc1)c1ccccc1 (stereo not drawn)
inactive: [1] | [2] | [3]

CN1CC[C@]23c4c5ccc(O)c4O[C@H]2[C@@H](O)CC[C@H]3[C@H]1C5
inactive: [1] | [2] | [3]

COc1cccc([C@@]2(O)CCCC[C@@H]2CN(C)C)c1
inactive: [1] | [2] | [3]

NNc1ccccc1
inactive: [1] | [2] | [3]

CCC1(CC)C(=O)C=CNC1=O
inactive: [1] | [2] | [3]

COC(=O)[C@@H](N)CCCN/C(N)=N/[N+](=O)[O-]
inactive: [1] | [2] | [3]

CCCCCCC(=O)CCCCCC/C=C/C[C@@H](O)[C@H](O)[C@@](N)(CO)C(=O)O
inactive: [1] | [2] | [3]

Nc1ccccc1C(=O)O
inactive: [1] | [2] | [3]

CC(=O)OCC1=C(C(=O)O)N2C(=O)[C@@H](N)[C@H]2SC1
inactive: [1] | [2] | [3]

CC(=O)C1CCOC1=O (stereo not drawn)
inactive: [1] | [2] | [3]

c1ccc(CN2CCNCC2)cc1
inactive: [1] | [2] | [3]

CC(C(=O)c1ccccc1)N(C)C (stereo not drawn)
inactive: [1] | [2] | [3]

CCCCCCCCCC(=O)O[C@H]1CC[C@H]2[C@@H]3CCC4=CC(=O)CC[C@@H]4[C@H]3CC[C@]12C
inactive: [1] | [2] | [3]

C[C@]12CCC(=O)C=C1CC[C@@H]1[C@H]3CC[C@](C)(O)[C@@]3(C)CC[C@@H]12
inactive: [1] | [2] | [3]

ClCCN1CCCC1
inactive: [1] | [2] | [3]

CC(C)=CC1C(C(=O)OCN2C(=O)C3=C(CCCC3)C2=O)C1(C)C (stereo not drawn)
inactive: [1] | [2] | [3]

COC(=O)C(Cl)C(=O)OC
inactive: [1] | [2] | [3]

CCN(CCO)CCn1c(Cc2ccccc2)nc2c1c(=O)n(C)c(=O)n2C
inactive: [1] | [2] | [3]

COc1ccc2c3c1O[C@H]1[C@H](O)CC[C@H]4[C@@H](C2)N(C)CC[C@@]341
inactive: [1] | [2] | [3]

C=CCC1([C@H](C)CCC)C(=O)NC(=O)NC1=O
inactive: [1] | [2] | [3]

CC(C)c1c(CN(C)C(C)Cc2ccccc2)n(C)n(-c2ccccc2)c1=O (stereo not drawn)
inactive: [1] | [2] | [3]

Clc1ccccc1N1CCNCC1
inactive: [1] | [2] | [3]

CC1(C)C(C=C(Cl)Cl)C1C(=O)OC(C#N)c1cccc(Oc2ccccc2)c1 (stereo not drawn)
inactive: [1] | [2] | [3]

CCC1(c2ccccc2)C(=O)N(COC)C(=O)N(COC)C1=O
inactive: [1] | [2] | [3]

CC(C)(N)Cc1ccccc1Cl
inactive: [1] | [2] | [3]

O=C(O)c1ccc(=O)[nH]c1
inactive: [1] | [2] | [3]

CCN(CC)C(=O)[C@@H]1C=C2c3cccc4[nH]cc(c34)C[C@H]2N(C)C1
inactive: [1] | [2] | [3]

C#CC(O)(C=CCl)CC (stereo not drawn)
inactive: all assays above
